# Chlamy TAG: inducers of triacylglycerol accumulation in Chlamydomonas reinhardtii algae | 44,000 compounds, 0.84% hits | Chlamydomonas reinhardtii TAG, Nile Red fluorescence, 72 h | calls only at 10 µM (by protocol); call rule not given here;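 further: hits raise Nile Red signal meaning more stored TAG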
# * hit, by the source's call; i = inactive; + = active, no number. This excerpt belongs to a sample that is enriched for hits.
SMILES,Chlamy TAG
COc1ccc(CN(C)C2CCCCC2)c(C)c1C,+
O=C(CN1CCCCCC1)Nc1cccc2c1OCO2,i
Cc1ccc(OCCCCN2CCOCC2)cc1,+
CC1CN(CC(O)COc2ccc(Cl)cc2Cl)CC(C)O1 (stereo unspecified),i
Cc1c(Cl)c(C)c(C=O)c(O)c1Br,i
Cc1cccc(C(=O)Nc2ccc(C)cc2NC(=O)c2cccc(C)c2)c1,i
COc1ccc(OCCCN2CCCC(C)C2)cc1 (stereo unspecified),+
CCOc1ccc2nc(C)cc(Nc3ccc(Br)cc3)c2c1,i
Cc1onc(-c2ccccc2)c1C(=O)Nc1cccc(Cl)c1C,i
CSC1=C(C#N)C(c2ccc(OCc3ccccc3)cc2)CC(=O)N1 (stereo unspecified),i
COc1cc(CNC2CCC(C)C2)cc(OC)c1 (stereo unspecified),i
Cc1ccc(NC(=O)c2ccc3c(c2)C(=O)N(N2C(=O)c4ccccc4C2=O)C3=O)cc1C,i
CC(C)NC(=O)c1ccccc1NC(=O)c1ccccc1,i
Cc1ccc(Cl)cc1NC(=O)C1CC=CCC1C(=O)O (stereo unspecified),i
COc1ccc(CNC(=O)c2ccc(NC(C)=O)cc2)cc1,i
O=C(C1COc2ccccc2O1)N1CCN(Cc2ccccc2)CC1 (stereo unspecified),+
Brc1ccc(C2=CSC3=NCCN23)cc1,i
COc1ccc(CN2CCC(C(=O)N3CCc4ccccc4C3)CC2)cc1OC,i
C=CCn1c(SCC(=O)O)nnc1-c1ccc(Cl)cc1,i
O=[N+]([O-])c1ccc(CN2CCN(C3CCN(Cc4ccccc4)CC3)CC2)cc1,i
O=[N+]([O-])c1ccc(N2CCN(Cc3ccsc3)CC2)cc1,i
N=Nc1[nH]c(N)c2ccccc12,i
O=C(Nc1ccccc1C(=O)NCc1ccccc1)c1ccc(F)cc1,+
O=C(NCC12CC3CC(CC(C3)C1)C2)NC1CCCCC1,i
CCOc1ccccc1C(=O)NC1CC1,+
SMILES,Chlamy TAG
c1ccc(CN2CCC(N3CCN(Cc4ccco4)CC3)CC2)cc1,i
Cc1ccc(Cl)cc1NC(=O)c1ccc(Br)o1,i
CC(C)CC(=O)N1CCN(Cc2ccc([N+](=O)[O-])cc2)CC1,i
O=C(Nc1ccccc1F)[C@@H]1C2C=CC(C2)[C@@H]1C(=O)O (stereo partly specified),i
Cc1ccc(OCC(O)CN2CCCCC2)c(C)c1 (stereo unspecified),i
CC(C)(C)c1ccc(OCC(O)CN2CCN(CCO)CC2)cc1 (stereo unspecified),+
O=C(Nc1ccccc1Cl)c1cccc(Cl)c1Cl,i
COCC(C)NC(=O)c1ccc([N+](=O)[O-])cc1Cl (stereo unspecified),i
O=[N+]([O-])c1ccccc1-c1ccc(CN2CCCCCC2)o1,i
COc1cccc(CN(C)C2CCN(C)CC2)c1,i
COc1cc(NC(=O)C(Cl)Cl)c(OC)cc1Cl,+
C=CCn1c(SCC)nnc1-c1ccc([N+](=O)[O-])cc1,i
O=C(Nc1nnc(-c2ccc(Cl)c(Cl)c2)s1)Nc1ccccc1F,i
COc1ccccc1N1CCN(C(=O)Nc2ccccc2Cl)CC1,i
CCOc1ccc(C2=CSC3=NCCN23)cc1,+
O=C(O)c1ccc(NC(=O)c2ccccc2Cl)cc1,i
COc1ccc(OC)c(NC(=O)c2ccco2)c1,i
C/C=C(\C)CN(C)CCN(C)C,i
CCOc1ccc(-c2cn(CC(N)=O)cn2)cc1,i
O=C(NCC(=O)N1CCCCC1)C1CCCCC1,i
CC(CN1CCC(C(=O)N2CCN(Cc3ccccc3)CC2)CC1)c1ccccc1 (stereo unspecified),i
COc1cc(NC(=O)COc2ccc(Cl)cc2)ccc1NC(=O)c1ccco1,i
NC(=O)C1CCN(CC2CC3C=CC2C3)CC1 (stereo unspecified),i
O=C(Nc1ccccc1C(=O)Nc1ccc([N+](=O)[O-])cc1)c1ccccc1,i
Cn1nc([N+](=O)[O-])nc1Oc1ccc(Cl)cc1Cl,i
SMILES,Chlamy TAG
O=[N+]([O-])c1ccc(CN2CCC(N3CCCCC3)CC2)cc1,i
CC(C)(C)c1ccc(OCC(O)CN)cc1 (stereo unspecified),i
O=C(Nc1ccc(S(=O)(=O)Nc2ccc(I)cc2)cc1)C1CC1,i
CNCC(=O)NCC12CC3CC(CC(C3)C1)C2,i
C1CCCC(NCCN2CCCCC2)CC1,i
O=S(=O)(Nc1nc2ccc(Cl)cc2s1)c1ccc(F)cc1,i
O=C1CC(NCc2ccccc2)C(=O)N1c1cccc(Cl)c1 (stereo unspecified),i
O=C(NCCc1ccc(Cl)cc1)C(=O)Nc1nccs1,+
C/C(=C\c1ccccc1)CN(C)CCN(C)C,+
CN(CC(O)COCc1ccc2c(c1)OCO2)C1CCCCC1 (stereo unspecified),i
CC1CCC(N2CCN(c3ccccc3)CC2)C1 (stereo unspecified),+
Cc1ccc(OCCCCN2CCCC2)cc1C,+
O=C(c1ccc(CN2CCOCC2)cc1)N1CCN(c2ccc(F)cc2)CC1,i
CN(C)CC(=O)Nc1ccc([N+](=O)[O-])cc1,i
Cn1c(SCC(=O)NCc2ccccc2)nnc1-c1ccc(NC(=O)c2ccccc2F)cc1,i
OC1CCCN(Cc2ccc3c(c2)Cc2ccccc2-3)C1 (stereo unspecified),i
CC1CN(CC(O)COCc2ccc(Cl)cc2)CC(C)O1 (stereo unspecified),i
CC(CNC(=O)c1ccc(C(C)(C)C)cc1)CN(C)C (stereo unspecified),+
O=S(=O)(c1ccc(F)cc1)N1CCCC1,i
O=C(Nc1ccc(OCc2ccccc2)cc1)c1ccccc1Cl,i
O=C(CCN1CCN(C/C=C/c2ccccc2)CC1)Nc1ccc2c(c1)OCO2,i
CCCOc1ccc(-c2ccc(-c3noc(-c4ccc(OC)cc4)n3)cc2)cc1,i
Cn1c(S(=O)(=O)Cc2ccccc2)nc2ccccc21,i
COc1ccc(CN(C)C2CCCCC2)cc1C,+
Cc1cc(C)c(S(=O)(=O)N2CCN(C)CC2)cc1C,i
SMILES,Chlamy TAG
COc1ccc(N2CCN(C(=O)C3COc4ccccc4O3)CC2)cc1 (stereo unspecified),i
CCC(Oc1ccccc1)C(=O)Nc1ccc(C(C)C)cc1 (stereo unspecified),i
CCC(Oc1ccccc1)C(=O)Nc1cccc(C(C)=O)c1 (stereo unspecified),i
COc1ccc(NC(=O)CCC2CCCCC2)c([N+](=O)[O-])c1,+
CC(C)(C)c1ccc(C(=O)N2CCCCCC2)cc1,i
Cc1ccc(C)c(N2CCN(C3CCc4ccccc4C3)CC2)c1 (stereo unspecified),+
COc1cc(Cl)c(S(=O)(=O)N2CCN(c3ccccc3)CC2)cc1Cl,i
Cn1c(Cc2ccccc2)nnc1SCC(=O)Nc1cccc(Cl)c1,i
CCOc1cc(C(=O)NCCc2nc3ccccc3[nH]2)cc(OCC)c1OCC,i
CCOc1cc(C(=O)Nc2cc(OC)c(Cl)cc2OC)cc(OCC)c1OCC,i
OCC1CCCN(Cc2ccc3c(c2)Cc2ccccc2-3)C1 (stereo unspecified),i
COc1ccc2nc(-c3ccccc3)cc(C(=O)NN)c2c1,i
CCSc1ccc(C(=O)Nc2ccc(Cc3ccncc3)cc2)cc1[N+](=O)[O-],+
